Bioassay records deposited in PubChem by National Center for Advancing Translational Sciences (NCATS).
PI5P4Ka inh: qHTS for Inhibitors of phosphatidylinositol 5-phosphate 4-kinase (PI5P4K) | Phosphatidylinositol 5-phosphate 4-kinase type-2 alpha (Homo sapiens), P48426 | actives 1.2% (n = 330,000) | PI5P4Kalpha enzyme, ADP-Glo luminescence, 60 min; stronger effect = lower value | max response, % | AID 652105, 2013; active = max response of -50% or lower; inconclusive = between -30% and -50%; inactive = -30% or higher; also: value at the top dose of about 77 µM; % is scaled to controls: 0 for no effect and ±100 for the full control effect
Target sequence (P48426 whole entry, looked up): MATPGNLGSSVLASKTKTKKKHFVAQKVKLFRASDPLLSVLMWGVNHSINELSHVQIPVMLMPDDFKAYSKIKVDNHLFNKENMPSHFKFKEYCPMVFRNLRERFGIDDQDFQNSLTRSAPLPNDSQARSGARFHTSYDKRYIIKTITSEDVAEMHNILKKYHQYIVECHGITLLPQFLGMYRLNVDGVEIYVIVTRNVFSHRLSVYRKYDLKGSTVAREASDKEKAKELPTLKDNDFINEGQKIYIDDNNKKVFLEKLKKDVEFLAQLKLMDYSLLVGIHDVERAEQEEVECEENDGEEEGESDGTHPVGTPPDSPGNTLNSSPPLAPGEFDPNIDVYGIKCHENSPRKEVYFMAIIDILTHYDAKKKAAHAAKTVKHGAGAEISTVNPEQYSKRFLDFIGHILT
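Controls without substrate or without enzyme flank wells where PI5P4Kalpha converts substrate using 5 microM ATP (final). Incubation lasts 60 minutes at room temperature; ADP formed is read by ADP-Glo luminescence.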
PLK1 PBD inh: qHTS for Inhibitors of PLK1-PDB (polo-like kinase 1 - polo-box domain): Primary Screen; Plk1 PBD binding of FITC phosphopeptide, fluorescence polarization; Potency, µM, for the others: max response, negative = inhibition, actives largely listed as inhibitors; actives 2.8% (n = 360,000); Serine/threonine-protein kinase PLK1 (Homo sapiens), P53350; also: potency is read from the fitted curve at half-maximal effect; series mostly up to about 57 µM; % is scaled to controls: 0 for no effect and ±100 for the full control effect; nearly all actives have a fitted effect of over 65% in size
G9a block: qHTS Assay for Inhibitors of Histone Lysine Methyltransferase G9a. Histone-lysine N-methyltransferase EHMT2 (Homo sapiens), Q96KQ7. G9a H3K9 monomethylation, AlphaScreen, 2 h. Potency, µM (series often up to 102 µM), for inactives: at the highest dose activity, negative = inhibition, usual class: inhibitors. actives 8.8% (n = 350,000); also: potency is read from the fitted curve at half-maximal effect; % is scaled to controls: 0 for no effect and ±100 for the full control effect; nearly all actives have a fitted effect of over 75% in size
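Signal arises when biotinylated H3K9 peptide, once monomethylated, bridges streptavidin donor and antibody-captured acceptor beads. Enzyme at 20 nM was preincubated 15 min with test compounds; peptide 500 nM and SAM 20 uM then reacted for 2 h.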
HP1b chromo inh: HTS for Inhibitors of HP1-beta Chromodomain Interactions with Methylated Histone Tails. actives 0.56% (n = 390,000). AlphaScreen HP1-beta / biotin-H3K9me3 peptide binding. Chromobox protein homolog 1 (Homo sapiens), P83916. Potency, µM (doses to about 114 µM), inactives show at the highest dose activity change, negative = inhibition, most hits filed as inhibitors; also: potency is read from the fitted curve at half-maximal effect; nearly all actives have a fitted effect of over 70% in size
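HP1-beta protein (50 nM final) preincubated 30 min at room temperature with biotinylated H3(1-18)K9me3 peptide (50 nM) in PBS pH 7.4, 0.01% Tween-20, then compound added for 30 min. AlphaScreen streptavidin donor/nickel chelate acceptor beads (10 ug/mL final), 30 min dark, luminescence read.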
BAZ2B inh: qHTS Assay for Inhibitors of BAZ2B; AlphaScreen BAZ2B-H3K14Ac peptide displacement; AID 504333, 2011; Bromodomain adjacent to zinc finger domain protein 2B (Homo sapiens), Q9UIF8; actives 4.4% (n = 360,000); Potency, µM (series often up to 114 µM), for inactives: top-dose activity change, negative = inhibition, hits mostly inhibitors; also: potency is read from the fitted curve at half-maximal effect; % is scaled to controls: 0 for no effect and ±100 for the full control effect; nearly all actives have a fitted effect of over 60% in size
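BAZ2B 50 nM plus b-H3(5-23)K14Ac 50 nM, PBS pH 7.4/0.01% Tween-20, 30 min RT; compound added (max 110 uM), 30 min RT; streptavidin donor/Ni-chelate acceptor beads 10 ug/mL final, 20 min dark; AlphaScreen read.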
JMJD2A Tudor: qHTS Assay for Inhibitors of JMJD2A-Tudor Domain; AlphaScreen JMJD2A-Tudor / H3K4me3 peptide binding; Lysine-specific demethylase 4A (Homo sapiens), O75164; Potency, µM (top dose mostly 114 µM), for the others: top-dose activity change, negative = inhibition, most hits filed as inhibitors; AID 504339, 2011; actives 4.4% (n = 390,000); also: potency is read from the fitted curve at half-maximal effect; % is scaled to controls: 0 for no effect and ±100 for the full control effect; nearly all actives have a fitted effect of over 50% in size
* = called active by the depositor; ? = inconclusive; · = no result shown; [ ] = dose if it differs, or a comment. Only some compounds are listed: those with a hit (about 12% of all), similar ones and a draw of the others. Unless noted, calls follow the shape of the dose curve; as a rule, active = well fitted curve in the direction sought with a large enough effect; inconclusive = small, poorly fitted or top-dose-only effect, or another doubt; inactive = no such curve, though single readings can be large; an effect the other way counts as inactive or inconclusive.

SMILES	PI5P4Ka inh	PLK1 PBD inh	G9a block	HP1b chromo inh	BAZ2B inh	JMJD2A Tudor
NC(N)=N/N=C/c1ccc(OCc2ccccc2)c(OCc2ccccc2)c1	-4	-9%	?	?	40µM*	?
Cc1ccc(-n2ccnc(NCCc3ccc(S(N)(=O)=O)cc3)c2=O)cc1C	·	·	-29%[59 µM]	-2%	-29%	-33%
COc1ccc(OC(C)C(=O)NCc2nc(-c3cccc(C)c3)no2)cc1 (stereo not given)	·	·	14%[59 µM]	60%	2%	9%
Cc1ccccc1NC(=S)NC(NC(=O)c1ccco1)C(Cl)(Cl)Cl (stereo not given)	-7	-8%	?	24%	-1%	-28%
Cc1cc2nc(/C(C#N)=C\c3ccc(-c4ccccc4C(=O)O)o3)[nH]c2cc1C	-27	79%	?	4%	?	-16%
O=C(COC(=O)Cc1cccc(C(F)(F)F)c1)NCc1ccco1	?	?	?	?	50µM*	79µM*
Cn1c(=O)c2sccc2n2c(CCCC(=O)Nc3ccc(F)c(F)c3)nnc12	·	·	5%[59 µM]	39%	6%	-11%
CC(=O)c1cccc(N=c2scc(-c3ccc(S(=O)(=O)N4CCOCC4)cc3)n2CCO)c1	-15	?	45µM*	?	?	-34%[57.1 µM]
Cc1cnc(C(=O)Nc2ccc(C)c(S(=O)(=O)N(C)C)c2)cn1	-19	24µM*	23%[59 µM]	-3%	16%	50µM*
O=Cc1cn(CC(=O)N2CCCCCC2)c2ccccc12	-5	-7%	-23%	18%	1%	-17%
COc1ccc(N2CCN(C(c3cccc(OC)c3OC)c3nnnn3C3CCCC3)CC2)cc1 (stereo not given)	3	-11%	13µM*	?	40µM*	45µM*
COc1cnc(-c2ccccn2)nc1Oc1ccc(Cl)cc1	·	-11%	·	13%	32µM*	-31%
COc1ccc(S(=O)(=O)N2CCc3ccccc32)cc1C(=O)NCC(c1ccco1)N1CCCC1 (stereo not given)	6	-7%	·	23%	·	-15%
O=C(NCc1ccco1)c1ccc(C(=O)NCc2ccco2)s1	-23	11µM*	6%[12.7 µM]	-27%	-6%	-10%[11.4 µM]
O=C(Nc1ccccc1C(=O)O)/C(=C/c1ccc([N+](=O)[O-])cc1)NC(=O)c1ccc(Br)o1	-12	-22%	45µM*	-3%	-25%	-30%[57.1 µM]
COc1ccc(/C=C2/SC(=O)N(CCC(=O)Nc3ccc(C)cc3)C2=O)cc1OC	·	·	-24%	·	-5%	·
S=C1Nc2ccccc2Sc2ccc(Cl)cc21	4	24µM*	?	-7%	-19%	-13%
O=C(c1cc2ccccc2cc1O)N1CCCC(C(F)(F)F)C1 (stereo not given)	7	-18%	·	26%	79µM*	-15%
Cc1cc(C(=O)N2CCCC(Nc3ccc(F)cc3)C2)n(C)n1 (stereo not given)	4	2%	·	37%	19%	-3%
COc1ccc(-c2c3c(=O)n(C)c(=O)n(C)c3cn2Cc2cccnc2)cc1	-5	-21%	10µM*	47%	-8%	-9%
COc1ccc(-c2nc(CCl)cs2)cc1	-2	-9%	25µM*	90%	6%	27%
Cc1nn(C(C)C(=O)O)c(C)c1[N+](=O)[O-] (stereo not given)	-3	4%	20%[0.501 µM]	27%	1%	9%
O=C(O)C(S)C(S)C(=O)O (stereo not given)	-55*	8.4µM*	·	?	·	50µM*
O=C(CN1CCc2cc3c(cc2C1)OCCCO3)Nc1cccc(Br)c1	3	-5%	30%	48%	-28%	-5%
